The subject of assay [1] is TGFBR1.
The subject of assay [2] is TIE2.
Assay [3] concerns TNK1.
Assay [4] relates to TNK2.
Assay [5] relates to TNNI3K.
In assay [6] the test system is ZAK.
Assay [7] relates to TTK.
For assay [8], the system named is YES.
Assay [9] deals with ZAP70.
Assay [10] has as its system cRAF.
Assay [11] deals with p70S6K.

On to `Cc1ccc(-c2cc(-c3c[nH]nc3-c3ccccn3)ccn2)cc1` [GW684088], for which the Kinases covered result in [1] is listed as “TGFBR1”.
Still for that read-out and setting: the value for `COc1cc(-c2cncc(-c3cnn(C4CCNCC4)c3)c2)cc(OC)c1OC` [K05908] was “TGFBR1”.
On to `CCn1cc(-c2ccnc3[nH]c(-c4cccc(CN(C)C)c4)cc23)c(-c2ccc(NC(=O)N(C)C)cc2)n1` [GSK1070916], for which the Kinases covered entry in assay [2] was “TIE2”.
Turning to `CCS(=O)(=O)c1ccc(OC)c(Nc2ncc(-c3cccc(OC)c3)o2)c1` [GW580509X], in assay [3], the Kinases covered entry is given as “TNK1”.
Regarding `COc1cc(N2CCN(C)CC2)ccc1Nc1ncc2c(n1)N(C)c1ccccc1C(=O)N2` [XMD8-87], the Kinases covered entry in [4] was “TNK2”.
In the case of `CNS(=O)(=O)c1ccc(N(C)C)c(Nc2ncnc3cc(OC)c(OC)cc23)c1` [GSK114], the Kinases covered result in assay [5] is listed as “TNNI3K”; in assay [6], “ZAK”.
Turning to `CC(=O)c1c(C)c2cnc(Nc3ccc(N4CCNCC4)cn3)nc2n(C2CCCC2)c1=O` [PFE-PKIS 32], in assay [7], the Kinases covered result was “TTK”.
For `CCS(=O)(=O)c1ccc(OC)c(Nc2ncc(-c3cccc(F)c3)o2)c1` [GW621970X], the Kinases covered result in assay [8] is “YES”.
In the case of `CCCS(=O)(=O)Nc1ccc(F)c(-n2cc(-c3cncc(OC)c3)nn2)c1F` [BI00865461], the Kinases covered entry in assay [6] is listed as “ZAK”.
For `NC(=O)c1cccnc1COc1cc(-c2ccc(N3CCOCC3)nc2)cc2ncccc12` [BI01125081], in assay [9], the Kinases covered entry is given as “ZAP70”.
For `O=C1Nc2ccc(I)cc2C1=Cc1cc(Br)c(O)c(Br)c1` [GW305074X], the Kinases covered result in assay [10] is recorded as “cRAF”.
On to `CCn1c(-c2nonc2N)nc2cncc(CNC3CCNCC3)c21` [SB-747651A], for which, in assay [11], the Kinases covered entry is “p70S6K”.
